PLK1 PBD inh – qHTS for Inhibitors of PLK1-PDB (polo-like kinase 1 - polo-box domain): Primary Screen | Serine/threonine-protein kinase PLK1 (Homo sapiens), P53350 | Plk1 PBD binding of FITC phosphopeptide, fluorescence polarization | Potency, µM, inactives show max response, negative = inhibition, hits mostly inhibitors | hit rate 2.8% among 360,000 | AID 720504, 2013; note: series mostly up to about 57 µM; % is set by controls: 0 for no effect and ±100 for the full control effect; nearly all actives have a fitted effect of over 65% in size
L3MBTL1 inh – qHTS Assay for the Inhibitors of L3MBTL1 | Lethal(3)malignant brain tumor-like protein 1 (Homo sapiens), Q9Y468 | AlphaScreen L3MBTL1–H3K9me1 peptide binding | Potency, µM (titrated, usually from 57.1 µM), for inactives: at the top dose activity, negative = inhibition, hits mostly inhibitors | hit rate 0.66% among 230,000 | AID 485360, 2010; note: % is set by controls: 0 for no effect and ±100 for the full control effect; nearly all actives have a fitted effect of over 60% in size
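Read-out is AlphaScreen signal from streptavidin donor and nickel chelate acceptor beads (10 ug/mL final each) bridging L3MBTL1 (50 nM) and biotinylated K9-monomethylated H3(1-15) peptide (75 nM), after 30 min compound exposure at room temperature.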
JMJD2A Tudor inh – qHTS Assay for Inhibitors of JMJD2A-Tudor Domain. AID 504339, 2011. hit rate 4.4% among 390,000. Lysine-specific demethylase 4A (Homo sapiens), O75164. AlphaScreen JMJD2A-Tudor / H3K4me3 peptide binding. Potency, µM (top dose mostly 114 µM), without a hit: at the top dose activity change, negative = inhibition, actives largely listed as inhibitors; note: % is set by controls: 0 for no effect and ±100 for the full control effect; nearly all actives have a fitted effect of over 50% in size
Target sequence (O75164 whole entry, looked up, the tested form may be a part): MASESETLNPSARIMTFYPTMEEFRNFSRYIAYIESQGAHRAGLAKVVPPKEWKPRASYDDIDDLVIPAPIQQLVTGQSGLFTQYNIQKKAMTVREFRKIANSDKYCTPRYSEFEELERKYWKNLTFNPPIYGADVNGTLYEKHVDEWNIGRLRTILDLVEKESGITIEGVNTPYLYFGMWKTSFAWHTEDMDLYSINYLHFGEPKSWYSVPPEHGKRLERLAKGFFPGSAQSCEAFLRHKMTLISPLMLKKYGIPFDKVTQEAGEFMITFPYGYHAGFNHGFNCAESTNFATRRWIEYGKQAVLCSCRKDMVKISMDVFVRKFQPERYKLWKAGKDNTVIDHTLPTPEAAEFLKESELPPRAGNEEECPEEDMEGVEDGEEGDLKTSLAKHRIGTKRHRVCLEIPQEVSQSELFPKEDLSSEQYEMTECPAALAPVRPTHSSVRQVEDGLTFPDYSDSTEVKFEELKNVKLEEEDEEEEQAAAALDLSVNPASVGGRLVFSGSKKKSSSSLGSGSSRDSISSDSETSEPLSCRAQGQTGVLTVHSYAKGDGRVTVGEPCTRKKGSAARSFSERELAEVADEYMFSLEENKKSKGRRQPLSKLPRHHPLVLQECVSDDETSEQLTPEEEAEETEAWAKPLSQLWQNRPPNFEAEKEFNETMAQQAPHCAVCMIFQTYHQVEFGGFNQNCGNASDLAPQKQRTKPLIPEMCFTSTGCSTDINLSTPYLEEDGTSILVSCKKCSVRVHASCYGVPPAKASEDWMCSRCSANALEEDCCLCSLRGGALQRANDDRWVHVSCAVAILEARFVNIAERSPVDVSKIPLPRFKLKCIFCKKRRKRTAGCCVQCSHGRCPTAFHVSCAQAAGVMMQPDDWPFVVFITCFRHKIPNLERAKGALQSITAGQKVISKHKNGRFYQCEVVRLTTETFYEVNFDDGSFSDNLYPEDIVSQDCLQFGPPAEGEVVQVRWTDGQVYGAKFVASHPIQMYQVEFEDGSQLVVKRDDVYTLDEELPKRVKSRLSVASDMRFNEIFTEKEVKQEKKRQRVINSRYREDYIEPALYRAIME
HP1b chromo inh – HTS for Inhibitors of HP1-beta Chromodomain Interactions with Methylated Histone Tails; Chromobox protein homolog 1 (Homo sapiens), P83916; AlphaScreen HP1-beta / biotin-H3K9me3 peptide binding; Potency, µM (series often up to 114 µM), without a hit: at the highest dose activity change, negative = inhibition, actives largely listed as inhibitors; hit rate 0.56% among 390,000; note: nearly all actives have a fitted effect of over 70% in size
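AlphaScreen: HP1-beta (50 nM) preformed 30 min with biotin-H3(1-18)K9me3 peptide (50 nM) in PBS pH 7.4, 0.01% Tween-20. Compound added for 30 min at RT, then streptavidin donor/nickel chelate acceptor beads (10 ug/mL) for 30 min.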
VDR inh – Inhibitors of the vitamin D receptor (VDR): qHTS | Vitamin D3 receptor (Homo sapiens), P11473 | VDR-SRC2-3 peptide fluorescence polarization, 2 h | Potency, µM, inactives show max response, negative = inhibition, actives largely listed as inhibitors | hit rate 0.93% among 400,000; note: % is set by controls: 0 for no effect and ±100 for the full control effect
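Measured by FP: displacement of SRC2-3 coactivator peptide from VDR by library compounds, following a two-hour ambient incubation.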
BAZ2B block – qHTS Assay for Inhibitors of BAZ2B; AID 504333, 2011; Bromodomain adjacent to zinc finger domain protein 2B (Homo sapiens), Q9UIF8; AlphaScreen BAZ2B-H3K14Ac peptide displacement; hit rate 4.4% among 360,000; Potency, µM (top dose mostly 114 µM), for the others: top-dose activity change, negative = inhibition, actives largely listed as inhibitors; note: % is set by controls: 0 for no effect and ±100 for the full control effect; nearly all actives have a fitted effect of over 60% in size
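BAZ2B 50 nM plus b-H3(5-23)K14Ac 50 nM, PBS pH 7.4/0.01% Tween-20, 30 min RT; compound added (max 110 uM), 30 min RT; streptavidin donor/Ni-chelate acceptor beads 10 ug/mL final, 20 min dark; AlphaScreen read.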
Active calls of the source: *; ? = inconclusive; . = not tested or not shown; ! = repeats disagree; [ ] = another dose, or the depositor's remark. In the library only some 6.9% were active in any assay of this set; here they are far more common. Calls come from the whole dose curve; as a rule, active = well fitted curve in the direction sought with a large enough effect; inconclusive = small, poorly fitted or top-dose-only effect, or another doubt; inactive = no such curve, though single readings can be large; an effect the other way counts as inactive or inconclusive. Potency is the fitted concentration of half-maximal effect.

SMILES	PLK1 PBD inh	L3MBTL1 inh	JMJD2A Tudor inh	HP1b chromo inh	VDR inh	BAZ2B block
CCS(=O)(=O)C1=NN2C(=N)/C(=C\c3ccc(OC(=O)c4ccco4)c(Br)c3)C(=O)N=C2S1	.	.	.	.	.	50.1µM*
CCOC(=O)CSc1nc2sc3c(c2c(=O)n1Cc1ccccc1)CCC(C(C)(C)C)C3 (centres undefined)	.	.	-5.9%	57.5%	-5.2%	5.9%
O=C(Oc1ccc(O)cc1)C12CC3CC(CC(C3)C1)C2	-5.9%	4.4%	56.2µM*	?	-1.4%	-19.6%
Cc1ccc(OCCCC(=O)Nc2sc3c(c2C(N)=O)CCCC3)cc1	.	.	-23.9%	-4.3%	?	-3.7%
CCN1CCN(Cc2ccc(NC(=O)c3ccc(C)c(NC(=O)C(=O)c4c[nH]c5ccccc45)c3)cc2C(F)(F)F)CC1	-8.5%	-16.2%	39.8µM*	?	28.1%	12.6µM*
COc1ccc(Br)cc1S(=O)(=O)N1CCCc2ccccc21	-8.3%	21.4%	22.3%	71.9%	-12.6%	0.3%
COc1ccc(N2CCN(CCCNC(=O)c3cc(Nc4ccccc4OC)nc4ccccc34)CC2)cc1	.	.	35.5µM*	?	6.0%	10µM*
O=C1c2ccccc2C(=O)N1CCc1ccccc1	26.7µM*	.	56.2µM*	?	-22.2%	.
O=C1c2ccccc2C(=O)N1CCSc1nncs1	-3.0%	0.7%	2.2%	25.8%	18.8%	7.2%
CCC1CC=CC2C1C(=O)N(Cc1ccccc1)C2c1ccoc1 (centres undefined)	.	.	18.6%	58.2%	79.4µM*	.
Cc1nn(C(=O)c2ccccc2F)c(C)c1S(=O)(=O)N1CCCCCC1	.	.	12.1%	44.5%[57 µM]	2.5%	5.9%
CN(C)S(=O)(=O)N(CC(=O)NCCSCc1ccccc1)c1ccccc1	-13.8%	.	-34.7%	?	7.7%	-16.2%[57.1 µM]
CC(=O)OCC(=O)[C@@]1(O)[C@H](C)C[C@@H]2[C@H]3CCC4=CC(=O)C=C[C@]4(C)[C@]3(F)[C@@H](O)C[C@@]21C	.	.	.	.	2.8%	.
CCOC(=O)[C@H](CCc1ccccc1)N[C@@H](C)C(=O)N1CCC[C@H]1C(=O)O	-13.1%	8.3%	50.1µM*!	23.4%	6.4%	-6.5%
O=C(O)CNC(=O)CC1S/C(=N/N=C2\CSC(=O)N2)NC1=O (centres undefined)	-9.0%	.	7.08µM*	57.9%	5.5%	6.31µM*
Cc1ccccc1/C=N\NC(=O)c1ccc(Cn2cccn2)o1	-7.7%	-2.4%	56.2µM*	-0.5%	-22.5%	1.0%
CCCCNc1cc(=O)oc2ccccc12	-3.8%	4.3%	-9.2%[57.1 µM]	41.9%	15.8%	-3.5%
CCCOc1ccc(CNC(=O)CN2C(=O)c3cccnc3Oc3ccc(C)cc32)cc1	.	.	-15.8%	1.7%	9.2%	-2.0%
CCNC(=O)c1nn(-c2ccccc2C)nc1CO	.	.	-7.5%	49.2%	9.6%	-18.7%
CCOC(=O)c1cc(OCC)c2c(ccc3cc(OC)ccc32)n1	-7.4%	.	.	.	.	.
Cc1ccc(C)c(Cn2cnc3ccccc3c2=O)c1	.	.	-11.3%	19.0%	13.7%	5.5%
Cc1cc(Cl)ccc1NC(=S)N(CCCN1CCOCC1)Cc1cccs1	10.6µM*	1.9%	-9.3%	-10.8%	?	-4.6%
COc1n[nH]c(C(=O)Nc2nc3ccccc3s2)c1[N+](=O)[O-]	-9.5%	-27.1%	-27.5%	29.5%	?	56.2µM*
N#C/C(=N\Nc1cccc(C(F)(F)F)c1)C(=O)c1csc(-c2cccnc2)n1	?	?	?	2.6%	-15.6%	28.2µM*
Cc1ccnc(NC(=O)c2ccccc2[N+](=O)[O-])c1	9.47µM*	-4.2%	-17.3%	?	6.3%	10.4%
SMILES	PLK1 PBD inh	L3MBTL1 inh	JMJD2A Tudor inh	HP1b chromo inh	VDR inh	BAZ2B block
COc1ccc(-c2nc3sc(CCNS(=O)(=O)c4c(C)cc(C)cc4C)c(C)n3n2)cc1	.	.	-12.7%	26.4%	15.2%	-17.7%
COc1cc(C(=O)NCC(c2ccc(N(C)C)cc2)N2CCc3ccccc32)cc(OC)c1OC (centres undefined)	.	.	15.8µM*	?	0.5%	12.6µM*
Cn1c(=O)c(-c2ccc(Cl)cc2)nc2cnc(OCc3ccccc3)nc21	.	.	.	.	1.3%	.
O=C(Oc1ccc(Cl)c2cccnc12)N1CCOCC1	-5.9%	2.7%	-15.7%	37.3%	0.0%	-0.5%
N#CC1=C(S)N(c2ccc(F)cc2)C(c2ccco2)NC1=O (centres undefined)	?	6.3%	-20.4%	-6.9%	?	-27.0%
O=C(Cc1cccc(F)c1)N1CCOCC1	21.2µM*	.	-13.6%	-0.1%	-10.0%	.
O=C(CCc1ccccc1)NC(=S)Nc1cc(C(F)(F)F)ccc1N1CCOCC1	-20.2%	-3.5%	-23.7%	14.2%	10.6%	-33.1%
Cc1ccccc1CNS(=O)(=O)c1c(C)[nH]c(C)c1C(=O)N1CCCCC1	26.7µM*	.	?	-1.0%	-25.1%	-36.6%
O=C(CNC(=S)N(CCCN1CCOCC1)Cc1cccs1)NCCN1CCOCC1	-10.0%	5.0%	-7.3%	25.1%	2.1%	-4.7%
CCc1cccc(NC(=O)c2cn3c4c(ccc(Cl)c4c2=O)OC(C)C3)c1 (centres undefined)	.	.	-30.0%	12.8%	5.6%	-6.0%
CCCCSCCCNC(=O)c1cn(C)c2ccc(S(=O)(=O)N3CCCCC3)cc2c1=O	.	.	-12.0%	27.4%	-7.6%	.
CC1CCN(CCCCOc2ccc(C(C)(C)C)cc2)CC1	0.0%	.	20µM*	?	-13.9%	?
Cc1ccc(-n2c(-c3cn(C)nc3C)n[nH]c2=S)cc1	.	.	.	.	.	-20.2%
CC(=O)Nc1ccc(S(=O)(=O)N2CCN(S(=O)(=O)c3c(F)cccc3F)CC2)cc1	.	.	-12.2%	.	.	.
O=c1cc(CN2CCN(Cc3ccccc3)CC2)c2ccc(O)c(O)c2o1	-7.4%	.	?	4.1%	7.0%	39.8µM*
Cc1ccccc1NC(=O)c1sc2nc(-c3ccncc3)ccc2c1N	.	.	1.0%	17.3%	-19.2%	0.2%
COc1ccc(Nc2cc(C(=O)NCCCN3CCN(c4ccccc4F)CC3)c3ccccc3n2)c(OC)c1	.	.	10µM*	-33.5%	-14.9%	.
COc1cccc(C(=O)NCC(c2ccc(N(C)C)cc2)N2CCc3ccccc32)c1 (centres undefined)	.	.	7.94µM*	10µM*	-1.9%	7.94µM*
Oc1cc(CNCc2ccccc2)c(O)cc1CNCc1ccccc1	?	.	7.94µM*	31.6µM*	-27.1%	.
O=S(=O)(c1ccc2c(c1)OCCO2)N1CCN(S(=O)(=O)c2cccs2)CC1	.	.	-14.4%	.	.	.
COc1ccc(C(=O)NN2CCOCC2)cc1	-1.2%	.	2.4%	27.6%	1.1%	-7.9%
COc1ccc([C@H]2CC(=O)C=C(c3cccc(C(F)(F)F)c3)C2)cc1	26.7µM*	-2.6%	?	25.5%	?	0.5%

From PubChem BioAssay
